Bioassay records from PubChem BioAssay.
MOR-DOR inv ag: mu-delta opioid heterodimer inverse agonism; 0.21% of 340,000 active; AID 504357; inhibition, % at 9.3 µM; cell-based MOR-DOR heterodimer luminescence; in the data active = inhibition above about 22%, passing the limit was not always enough;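 also: 0% = cells with DMSO and 100% = wells without cells with DMSO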
Target sequence (P35372 whole entry, looked up): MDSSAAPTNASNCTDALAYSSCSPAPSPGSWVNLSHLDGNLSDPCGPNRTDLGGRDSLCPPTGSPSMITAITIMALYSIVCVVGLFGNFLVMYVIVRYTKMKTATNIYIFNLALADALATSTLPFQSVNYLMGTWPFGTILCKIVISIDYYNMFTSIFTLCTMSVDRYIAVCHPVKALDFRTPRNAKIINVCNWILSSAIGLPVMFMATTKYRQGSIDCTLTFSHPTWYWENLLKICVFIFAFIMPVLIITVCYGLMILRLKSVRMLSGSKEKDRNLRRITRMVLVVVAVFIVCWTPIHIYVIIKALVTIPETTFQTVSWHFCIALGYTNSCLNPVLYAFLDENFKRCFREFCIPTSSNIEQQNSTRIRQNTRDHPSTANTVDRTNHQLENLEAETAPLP
Target sequence (P41143 whole entry, looked up): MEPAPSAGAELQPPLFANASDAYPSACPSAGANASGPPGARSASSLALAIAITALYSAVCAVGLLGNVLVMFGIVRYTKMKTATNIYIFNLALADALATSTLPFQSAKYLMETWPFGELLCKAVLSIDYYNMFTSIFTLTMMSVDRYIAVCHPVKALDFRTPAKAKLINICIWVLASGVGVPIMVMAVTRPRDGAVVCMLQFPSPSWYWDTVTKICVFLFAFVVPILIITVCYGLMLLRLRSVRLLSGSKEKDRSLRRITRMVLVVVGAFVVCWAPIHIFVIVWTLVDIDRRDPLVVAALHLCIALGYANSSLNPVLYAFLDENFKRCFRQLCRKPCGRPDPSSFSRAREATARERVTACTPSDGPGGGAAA
HTR5A ag: HTR5A agonism, opioid heterodimer counter-screen | P47898 | HTR5A agonist assay, luminescence, cell-based | activation, % at 9.3 µM | 0.61% of 340,000 active | AID 504692; in the data active = activation mostly above about 9.5%, no sharp cut-off; inactive = mostly below about 7.6%;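 also: 0% = cells with vehicle only and 100% = reference agonist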
HTR5A inv ag: HTR5A inverse agonism, opioid heterodimer counter-screen. P47898. HTR5A cell line, luminescence. inhibition, % at 9.3 µM. 0.083% of 340,000 active. AID 504634; in the data active = inhibition mostly above about 23%, no sharp cut-off; inactive = mostly below about 18%;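 also: 0% = cells with DMSO and 100% = no-cell wells with DMSO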
beta cell repl: induces beta-cell replication in MIN6 cells. 0.29% of 330,000 active. MIN6 cells proliferation, ATPlite luminescence, 48 h; cells starved in 0.2% serum; 100% = growth in 10% serum. proliferation, % at 10 µM;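 active = compounds whose signal lies at least 3.5 SD above the mean of all wells on their plate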;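 also: 0% = DMSO-treated cells in low-serum medium and 100% = 10% serum control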
p-CIP stab down: p/CIP protein destabilization; Q05BA5; F442A p/CIP-EGFP cells, EGFP fluorescence, 16 h; decrease of EGFP signal, % at 10 µM; 0.01% of 290,000 active; AID 1984;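 active = EGFP signal decrease of at least 30% at 10 µM or well 3 SD below plate mean, unless failing retest; inactive = the rest, including hits failing retest or dose response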
MOR-DOR ag: OPRM1-OPRD1 heterodimerization agonism. P35372+P41143. cells, luminescence. activation, % at 9.3 µM. 0.3% of 340,000 active; in the data active = activation above about 18%;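 also: 0% = vehicle-treated cells and 100% = reference agonist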
OPRM1-D1 inv cf: confirmation of human OPRM1-OPRD1 heterodimerization inverse agonists. shares compounds with MOR-DOR inv ag. cells expressing OPRM1/OPRD1 heterodimer, luminescence. inhibition, % at 9.3 µM. 20% of 580 active; in the data active = inhibition above about 32%;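 also: 0% = cells with DMSO and 100% = wells lacking cells with DMSO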
HTR5A inv count: inverse agonist of human HTR5A in OPRM1-OPRD1 counter-screen; shares compounds with MOR-DOR inv ag; HTR5A-expressing cells, luminescence, inverse agonism; inhibition, % at 9.3 µM; 580 tested, under 10 active; AID 504914; call rule not given here;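 also: 0% = cells with DMSO and 100% = no-cell wells with DMSO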
Active calls of the source: *; . = no result shown. Rows were chosen to be rich in hits. Some 1.4% of all compounds tested hit in one or more screens of this group.

SMILES	MOR-DOR inv ag	HTR5A ag	HTR5A inv ag	beta cell repl	p-CIP stab down	MOR-DOR ag	OPRM1-D1 inv cf	HTR5A inv count
COc1ccc(NC(=O)c2nc(S(=O)(=O)Cc3cccc(C)c3)ncc2Cl)c(OC)c1	35.0*	3.3	2.8	-7.8	-23.5	-6.8	-338.4	-20.3
O=C(CCN1C(=O)C2C3CC(C(Br)C3Br)C2C1=O)OCC(=O)c1cccc([N+](=O)[O-])c1 (stereo unspecified)	20.6*	0.6	17.5	0.7	-5.2	-2.5	38.2*	14.5
CC(C)C(NC(=O)c1ccc(C(C)(C)C)cc1)C(=O)Nc1ccc(N2CCOCC2)cc1 (stereo unspecified)	7.6	-3.0	7.4	-3.0	.	-2.0	.	.
Nc1nc(-c2ccccn2)nc(N)c1Cc1ccc(Cl)cc1Cl	36.4*	-2.3	6.0	-4.1	4.5	-7.2	-12.0	-20.7
COc1cc(/C=C2\COC/C(=C\c3ccc(O)c(OC)c3)C2=O)ccc1O	2.9	-7.1	16.1	-4.1	-6.7	-0.6	.	.
CCCCOc1ccc(C(=O)NCC(=O)NCCOc2ccccc2OC)cc1	5.8	-3.3	8.1	2.4	.	-1.4	.	.
COc1ccc(C(C#N)=C2C=CC(=NO)C=C2)cc1	47.6*	0.8	-2.0	-3.9	-11.4	-9.6	-46.7	-34.9
CC1CN(S(=O)(=O)c2ccc(CN3C(=O)c4cccnc4C3=O)s2)c2ccccc2O1 (stereo unspecified)	6.6	2.2	-8.2	-4.7	-7.3	-1.3	.	.
COc1cc(/C=N/Nc2ccc(F)cc2F)cc(OC)c1O	32.2*	-3.5	13.0	-7.1	2.4	-6.2	-12.5	1.5
Cc1cc(C)n2nc(SC(C)C(=O)N3CCOCC3)nc2n1 (stereo unspecified)	36.9*	1.4	7.1	5.7	.	-5.7	-16.5	3.0
O=C(CCN1C(=O)C2C3CCC(C3)C2C1=O)OCC(=O)c1cccc([N+](=O)[O-])c1 (stereo unspecified)	61.8*	0.2	14.1	0.0	-1.9	-11.7	-8.2	6.8
CCC(OC(=O)C(C)N1C(=O)C(=O)c2ccccc21)C(=O)Nc1ccccc1OC (stereo unspecified)	48.2*	-3.8	1.9	-4.7	-8.1	-7.6	10.3	4.2
O=C(C1=C(Nc2ccccc2)c2ccccc2S(=O)(=O)N1)c1ccccc1	31.5*	-3.5	7.2	-0.7	-7.6	-5.7	18.9	13.9
O=C1C2=C(c3ccccc31)[N+](=O)C1CCCCC1N2[O-] (stereo unspecified)	55.9*	1.6	16.9	-0.1	-6.7	-13.4	2.8	1.5
COc1ccc(-c2csc3ncnc(N4CCN(c5cccc(C)c5C)CC4)c23)cc1	40.0*	0.6	-7.4	-7.0	-17.4	-7.4	-175.8	-10.6
CCOC(=O)c1ccccc1OC(=O)NNc1ccccc1	37.4*	-6.0	21.5	.	.	-7.1	-18.1	-5.8
O=C1NC[C@@H](c2ccccc2)OC(=O)[C@@H](Cc2ccc(F)cc2)CC/C=C/C[C@@H]1CC(=O)N(CCO)Cc1ccccc1	33.5*	-6.4	10.0	-4.5	.	-5.8	8.6	25.7
COCCCNc1oc(/C=C/c2ccccc2)nc1C#N	4.8	-0.8	2.8	-4.6	-7.3	-1.0	.	.
C=CCOc1cccc(C(=O)/C=C2/C(=O)Nc3ccccc32)c1	11.2	4.1	-14.6	-6.0	-9.7	-2.5	.	.
COc1ccc(NC(=O)C(C)Sc2nnc(C3CC3)n2C2CC2)cc1 (stereo unspecified)	8.6	-3.0	-11.5	-1.5	.	-2.2	.	.
C/C(O)=C(/C#N)c1nc2ccccc2[nH]1	0.6	-6.7	-12.8	-1.3	-10.3	-0.1	.	.
CCc1[nH]nc(C(=O)N2CCCC(N3CCN(c4ccccc4C)CC3)C2)c1C (stereo unspecified)	19.6	-2.9	7.1	-0.1	-16.0	-3.9	.	.
COc1ccc(-c2ccc(SCC(=O)N3CCOCC3)nn2)cc1OC	7.8	-0.5	1.6	-2.6	-10.3	-1.5	.	.
